# Sfp inh: inhibitors of Bacillus subtilis Sfp phosphopantetheinyl transferase | Q9F4F7 | Biochemical Sfp PPTase activity, qHTS | Potency, µM, for the others: largest response in the series, negative = inhibition, most hits filed as inhibitors | 3.5% of 310,000 active;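 further: the enzyme is Sfp with the accession as filed and its product quenches rhodamine fluorescence; 0% = enzyme reaction without inhibitor and -100% = no enzyme wells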
#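 Sfp 15 nM + cpd, 15 min RT; start w/ rhodamine-CoA 5 uM, BHQ-2-YbbR 12.5 uM (final); 50 mM Hepes pH 7.6, 10 mM MgCl2, 0.01% NP-40, 0.01% BSA; read 525/598 nm at 0 and 30 min.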
# TrxR1 substrate: substrates of rat thioredoxin reductase 1; AID 588456; Potency, µM (titrated, usually from 114 µM), inactives show top-dose activity change, negative = substrate turnover; purified TrxR1 substrate turnover, NADPH consumption readout; O89049; 0.01% of 390,000 active; further: nearly all actives have a fitted effect of over 50% in size
# Target sequence (O89049 whole entry, looked up): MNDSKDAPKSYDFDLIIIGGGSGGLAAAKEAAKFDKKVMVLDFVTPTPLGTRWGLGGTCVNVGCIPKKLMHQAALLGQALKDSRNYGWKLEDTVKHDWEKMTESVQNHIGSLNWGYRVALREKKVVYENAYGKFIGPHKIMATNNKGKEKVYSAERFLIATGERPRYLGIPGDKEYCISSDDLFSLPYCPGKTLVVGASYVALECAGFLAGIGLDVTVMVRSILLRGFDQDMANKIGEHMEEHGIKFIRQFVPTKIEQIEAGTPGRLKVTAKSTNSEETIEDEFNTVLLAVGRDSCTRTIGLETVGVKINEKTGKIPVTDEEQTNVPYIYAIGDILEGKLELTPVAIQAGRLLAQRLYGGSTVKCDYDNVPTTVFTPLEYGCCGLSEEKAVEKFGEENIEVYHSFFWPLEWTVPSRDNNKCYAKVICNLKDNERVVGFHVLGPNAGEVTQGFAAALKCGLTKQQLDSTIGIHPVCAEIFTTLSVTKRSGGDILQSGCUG
#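 Rat TrxR1, dispensed at 90 nM, was prereduced with 400 uM NADPH (final) for 5 min at ~22 deg C, then incubated with compound 15 min before 400 uM selenite. A first-read NADPH fluorescence drop versus no-compound background flagged substrates.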
# TrxR1 inh: inhibitors of rat thioredoxin reductase 1; O89049; recombinant rTrxR1, NADPH fluorescence consumption, selenite substrate; Potency, µM (top dose mostly 114 µM), for the others: top-dose activity change, negative = inhibition, actives largely listed as inhibitors; 1% of 390,000 active; further: nearly all actives have a fitted effect of over 65% in size
#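 Rat TrxR1 (90 nM in the dispensed reagent) was pre-reduced with 400 uM NADPH for 5 min at room temperature, then incubated with compound for 15 min. After 400 uM selenite was added, NADPH fluorescence (Ex 340/Em 450 nm) was followed for 8 min.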
# PLK1 PBD inh: inhibitors of human PLK1 polo-box domain binding | P53350 | Plk1 PBD binding of FITC phosphopeptide, fluorescence polarization | Potency, µM, without a hit: max response, negative = inhibition, actives largely listed as inhibitors | 2.8% of 360,000 active; further: series mostly up to about 57 µM; nearly all actives have a fitted effect of over 65% in size
# VDR inh: vitamin D3 receptor (human) inhibition; P11473; VDR-SRC2-3 peptide fluorescence polarization, 2 h; Potency, µM, for the others: max response, negative = inhibition, usual class: inhibitors; 0.93% of 400,000 active; AID 504847
#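 Signal is fluorescence polarization, reporting how far test compounds block the interaction of VDR with the SRC2-3 coregulator peptide after a 2 h room-temperature incubation.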
# IDH1 R132H inh: inhibitors of human mutant IDH1 R132H. IDH1-R132H enzyme, NADPH consumption, diaphorase/resazurin fluorescence. AID 602179. 0.093% of 390,000 active. O75874. Potency, µM (titrated, usually from 76.6 µM), inactives show top-dose activity change, negative = inhibition, actives largely listed as inhibitors; further: nearly all actives have a fitted effect of over 65% in size
#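 IDH1-R132H (0.5 ug/mL dispensed) in pH 7.5 Tris buffer was preincubated 30 min with compound, then given a substrate mix of 0.016 mM NADPH and 2 mM alpha-KG for 80 min at room temperature; remaining NADPH was read by diaphorase/resazurin fluorescence.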
# Active calls of the source: *; ? = inconclusive; . = no result given; [ ] = remark or other dose. This is a sample that favours compounds with a hit; in the whole collection about 5.2% have one here. The call rests on the fitted dose curve; in most records, active means well fitted curve in the direction sought with a large enough effect; inconclusive means small, poorly fitted or top-dose-only effect, or another doubt; inactive means no such curve, though single readings can be large; an effect the other way counts as inactive or inconclusive. Unless noted, on the % scale 0 is the no-effect control and ±100 the full control effect; potency means the concentration at half of the fitted maximal effect.
SMILES,Sfp inh,TrxR1 substrate,TrxR1 inh,PLK1 PBD inh,VDR inh,IDH1 R132H inh
NCCNCCN,3.16µM*,.,.,.,15.8µM*,.
CCOC(=O)CON1C(=O)C(=O)N(OCC(=O)OCC)[C@H]2CCCC[C@H]21,12.0%,7.6%,17.8%,3.7%,-13.2%,2.4%
COc1c(OC)c(O)c2c(=O)cc(-c3c(O)cccc3O)oc2c1OC,20µM*,4.5%[57.1 µM],-35.6%[57.1 µM],-5.6%,0.2%,-6.0%
Cc1ccc(NC(=O)CCS(=O)(=O)c2ccc3nc(C)sc3c2)cc1,10.8%,2.0%[57.1 µM],15.6%[57.1 µM],26.7µM*,-9.6%,6.8%
COCCN(CCOC)S(=O)(=O)c1ccc(C(=O)Nc2ccc([N+](=O)[O-])cc2OC)cc1,44.7µM*,0.3%,16.0%,5.2%,-8.5%,1.4%
CC(=O)CCSc1ncnc2sc(-c3ccccc3)cc12,9.5%,-5.0%,-9.9%,-0.8%,5.3%,10.6%
CCC1(C)Cc2c(sc(NC(=S)NC(=O)c3ccccc3)c2C#N)CO1 (stereo not drawn),-26.4%,4.5%[57.1 µM],?,13.4µM*,-16.3%,-0.5%
CCC(=O)Nc1cccc(NC(=S)NC(=O)c2cc3ccccc3o2)c1,3.3%,4.0%[57.1 µM],8.8%[57.1 µM],26.7µM*,-29.8%,1.2%
Cc1nc(CCN2C(=O)c3ccccc3C2=O)cs1,79.4µM*,3.0%[0.457 µM],24.0%,?,-17.4%,0.0%
O=C(COc1cccc2ccccc12)Nc1ccc(Cl)cc1C(=O)O,-5.0%,2.8%,15.7%,26.7µM*,?,45.9%
Cc1ccccc1-c1nc(NCc2cccnc2)c2ccccc2n1,-4.0%,.,.,.,?,.
CN1CCN(c2ncc3nc(-c4ccc(F)cc4)c(=O)n(Cc4cccs4)c3n2)CC1,-20.5%,.,.,.,-9.7%,.
COc1ccc(NC(=O)CCCc2nc3ccccc3c(=O)[nH]2)cc1Cl,.,3.2%,8.9%,8.5%,18.3%,7.5%
Cc1cccc(NC(c2nnc(-c3ccccc3)o2)c2ccc(F)cc2Cl)c1C (stereo not drawn),.,-5.3%[57.1 µM],7.1%[57.1 µM],.,-4.4%,-13.1%
CCc1nnc(NC(=O)CN2CC(C)OC(C)C2)s1 (stereo not drawn),-2.9%,-1.7%,20.2%,-4.1%,-3.0%,5.4%
Oc1ccc(NCc2ccccc2OCc2ccccc2Cl)cc1,.,-8.8%,31.6µM*,.,?,.
COc1ccc(-c2noc(CSc3ccccc3)n2)cc1OC,?,-5.7%[57.1 µM],11.0%[57.1 µM],-8.3%,-0.9%,0.4%
CCOc1ccc(NS(=O)(=O)c2ccc3c(c2)N(C(C)=O)CCS3)cc1,6.7%,-10.9%[57.1 µM],22.9%[57.1 µM],26.7µM*,-18.0%,5.9%
Cc1cc(C)c(C(=O)/C=C/c2ccco2)c(=O)[nH]1,8.91µM*,-1.2%[57.1 µM],?,-28.6%,-13.6%,6.6%
O=C1C=CC(c2ccccc2)(c2ccccc2)CC1,.,6.1%,33.1%,-4.3%,2.9%,-9.9%
O=C(Cc1nc2ccccc2[nH]1)c1cccc([N+](=O)[O-])c1,14.1µM*,-7.1%,-2.8%,-19.6%,-19.4%,0.2%
CC1CCCCN1CCCNC(=O)c1ccc(NC(=O)C2=CSCCO2)cc1 (stereo not drawn),8.0%,-3.5%,1.7%,-1.9%,1.8%,0.8%
COC(=O)c1ccc([C@@H]2Nc3c(cccc3C(F)(F)F)[C@@H]3C=CC[C@@H]32)cc1,.,5.5%,9.9%,.,-4.2%,7.7%
Cc1oc2ncn(CC(C)C)c(=O)c2c1C(=O)NCCCN1CCCCC1,.,-5.7%,13.5%,.,3.1%,-8.0%
CC(=O)c1cc(-c2ccc(F)cc2)n(CCC(=O)NC2CCCCC2)c1C,.,-5.0%[57.1 µM],8.7%[57.1 µM],.,10.6%,12.2%
SMILES,Sfp inh,TrxR1 substrate,TrxR1 inh,PLK1 PBD inh,VDR inh,IDH1 R132H inh
COc1ccccc1NC(=O)n1ncc2c(C)cccc21,.,4.5%,23.6%,.,4.4%,9.3%
COc1ccc(-n2cnnc2SCC(=O)c2ccc(S(=O)(=O)N3CCOCC3)cc2)cc1,56.2µM*,9.0%[0.457 µM],4.2%,-5.3%,-2.1%,-6.4%
CC(=O)c1oc2ccccc2c1NC(=O)CN1CCCCC1,0.7%,-1.5%,12.0%,-0.9%,-2.9%,0.8%
NC(=S)NNC(=O)C12CC3CC(CC(C3)C1)C2,4.2%,7.2%,7.4%,26.7µM*,-4.6%,0.0%
Cc1ccc(-c2cn3nc(N4CCCC(C(=O)NCc5ccc(F)cc5)C4)sc3n2)cc1 (stereo not drawn),.,-8.6%,8.7%,.,11.8%,16.8%
Cc1ccc(CNC(=O)CN2C(=O)C3(SCC(=O)N3c3ccc(F)c(F)c3)c3ccccc32)cc1 (stereo not drawn),.,-6.0%,18.3%,.,12.0%,-12.4%
Cc1nn(C(=O)C2CC2)c(C)c1Sc1ccc(Cl)cc1,-0.4%,-5.1%,-4.3%,1.9%,-10.1%,4.7%
COc1ccc(NC(=O)CSc2nnnn2C2CCCC2)cc1S(=O)(=O)N1CCOCC1,.,.,.,0.3%,.,10.8%
N#C/C(=C/C1=C(N2CCOCC2)C(=C/c2ccc(Cl)cc2Cl)/CC1)C(=O)Nc1ccccc1F,.,-0.9%,6.2%,-2.8%,-1.3%,-6.1%
CCN(CC)c1ccc(-c2nnc(SCC(=O)NCc3ccco3)n2CC)cc1,.,-6.1%,-5.2%,.,.,.
CSc1nnc(-c2ccco2)c(-c2ccco2)n1,10µM*,-9.4%,15.8µM*,26.7µM*,-3.6%,7.9%
COc1ccc(CN(CCCN)c2ccc(Br)cn2)cc1,.,5.9%,-6.8%,.,-5.3%,.
COCCn1c(=S)[nH]c2cc(C(=O)NC3CCCC(C)C3C)ccc2c1=O (stereo not drawn),.,.,.,-3.8%,.,-1.7%
O=C(O)CSc1nnc(-c2ccccc2)c(-c2ccccc2)n1,16.7%,-14.1%,?,9.47µM*,?,0.0%
COc1ccccc1CNCC(O)Cn1c2ccccc2c2ccccc21 (stereo not drawn),-73.8%,-2.4%,-0.6%,-8.3%,-20.7%,20.8%
CCc1ccc2nc(N(CCCN(C)C)C(=O)c3ccc(C(=O)c4ccccc4)cc3)sc2c1,56.2µM*,5.2%,26.1%,1.6%,-15.1%,8.5%
CCOC(=O)c1c(NC(=O)/C=C/c2ccc(C)o2)sc(C)c1C,35.5µM*,13.5%,8.0%,26.7µM*,-20.3%,9.7%
COc1ccc(N=Nc2ccc(O)c3ncccc23)cc1,13.9%,2.2%,16.5%,-3.6%,-5.5%,4.9%
N#CCc1ccc(Oc2ncccn2)cc1,9.6%,8.2%,21.8%,16.8µM*,?,3.9%
COc1ccc(-c2nc3ccc(NC(C)=O)cc3c(=O)n2Cc2ccccc2)cc1COc1ccc(NC(C)=O)cc1,.,4.4%,20µM*,.,-9.0%,.
Cc1ccc(N2CCN(C(=S)c3ccc(-c4ccccc4[N+](=O)[O-])o3)CC2)cc1,17.8µM*,-7.3%,-20.4%[57.1 µM],9.47µM*,?,3.8%

# High-throughput results as filed in PubChem BioAssay.
